Hit rate of the full screen: of about 330,000 compounds, about 1,700 (0.52%) were called active.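 The calls were made as follows: active = GFP response versus DMSO above a set limit, roughly screen mean plus 3 SD (cut at about 180% in these data); inconclusive = fewer than 70 cells counted for a yeast strain; inactive = the rest.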 The entries come from a sample that favours actives as a whole.
Experiment: modulators of MEP2-GFP levels in yeast, primary screen, S. cerevisiae, multiplex flow cytometry, MLPCN library (AID 2016);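 also: median GFP fluorescence of the barcode-gated MEP2-GFP cells per well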
Details: S. cerevisiae MEP2-GFP strain, 3 h, at 10 µM, active compounds read high, 100% = DMSO control level

| SMILES | GFP response vs DMSO |
| --- | --- |
| Brc1ccccc1C1Nc2cccc3cccc(c23)N1 | 104% (inactive) |
| Cc1cc(C)c(S(=O)(=O)NCCCN2CCOCC2)cc1Br | 103% (inactive) |
| CCN(CC)c1ccc([N+](=O)[O-])cc1C(=O)O | 109% (inactive) |
| Cc1nn(C)c(C)c1C(C)NC(=O)c1ccc(OC2CCN(Cc3ccccn3)CC2)cc1 (stereo unspecified) | 111% (inactive) |
| N#CCCN1CCN(S(=O)(=O)c2ccc(S(=O)(=O)NC3CCCCC3)cc2)CC1 | 107% (inactive) |
| Cc1cc(C)cc(NC(=O)COc2coc(CN3CCN(c4ccccc4)CC3)cc2=O)c1 | 105% (inactive) |
| CN(c1ccccc1)c1ccc(/C=c2\s/c(=C(/C#N)C(=O)C(C)(C)C)n(Cc3ccco3)c2=O)cc1 | 343% (active) |
| CCOC(=O)C1CCN(C(=O)C2CCN(S(=O)(=O)CC)CC2)CC1 | 98.5% (inactive) |
| COc1ccc(C)cc1NC(=O)CN(C)S(=O)(=O)c1ccc2c(c1)n(C)c(=O)c(=O)n2C | 110% (inactive) |
| CNS(=O)(=O)c1cccc(C(=O)NC2CCCc3ccccc32)c1 (stereo unspecified) | 102% (inactive) |
| Cc1ccc(SCC2=NNC(=O)C2)cc1 | 249% [may fluoresce violet] (active) |
| C/C(=N\NC(=O)c1ccc2ccccc2c1)c1cccnc1 | 91.2% (inactive) |
| CCOC(=O)Cn1c(=O)oc2cc(S(=O)(=O)N(C)Cc3ccco3)ccc21 | 91.7% (inactive) |
| C=CCc1cccc(/C=N/NC(=O)COc2ccc(-n3cnnn3)cc2)c1O | 102% (inactive) |
| Nc1c(C(=O)c2cccs2)sc2nsc(SCCN3CCCCC3)c12 | 221% (active) |
| Oc1ccccc1C1=NN(c2ccccc2)C(c2ccccc2)C1 (stereo unspecified) | 107% (inactive) |
| COc1ccc2sc(-c3ccc(N(C)C)cc3)c(-c3ccc4cc[nH]c4c3)c2c1 | 105% (inactive) |
| Cc1ccc(Cl)c(OCC(=O)NN2CCN(C)CC2)c1 | 103% (inactive) |
| Nc1nc(SCC(=O)Nc2ccc(Cl)c([N+](=O)[O-])c2)n[nH]1 | 106% (inactive) |

| SMILES | GFP response vs DMSO |
| --- | --- |
| Nc1nc(Sc2ncccc2[N+](=O)[O-])n[nH]1 | 96.3% (inactive) |
| O=C(CSc1n[nH]c(=O)n1-c1ccccc1)Nc1ccccc1C(F)(F)F | 109% (inactive) |
| CSc1ncccc1C(=O)NCc1ccccc1Cl | 107% (inactive) |
| CCc1ccccc1OCC(=O)Nc1ccc2c(c1)OCCO2 | 366% [may fluoresce violet] (active) |
| CCN(CC(=O)NCc1cccs1)C(=O)c1ccc(OC)c(S(=O)(=O)N2CCOCC2)c1 | 96% (inactive) |
| Cc1ccc(S(=O)(=O)Oc2ccc(/C=N/NC(=O)c3c(Cl)cnn3C)cc2)cc1 | 98.8% (inactive) |
| Cc1ccc2nnn(Cc3cccc(C(C)(C)C)c3O)c2c1 | 92.5% (inactive) |
| CCC(C)(C)NC(=O)C(c1cccn1C)N(Cc1ccc(C)cc1)C(=O)Cn1nnc2ccccc21 (stereo unspecified) | 200% [may fluoresce violet] (active) |
| COc1cccc(-c2nc(CS(=O)(=O)CC(=O)NCCc3ccc(OC)c(OC)c3)c(C)o2)c1 | 98.7% (inactive) |
| CC(C)(C)C(=O)Nc1ccc(-c2cn3cccnc3n2)cc1 | 119% (inactive) |
| O=C(COc1cc2oc(=O)c3c(c2cc1Cl)CCC3)NCCCN1CCOCC1 | 113% (inactive) |
| Cn1c2ccccc2c2c(C(=O)N3CCN(c4ccc(F)cc4)CC3)cn(C3CCCC3)c(=O)c21 | 116% (inactive) |
| O=C(NCc1ccco1)/C(=C/c1ccco1)NC(=O)c1ccccc1 | 206% [may fluoresce violet] (active) |
| COc1ccc(OCc2ccc(-c3nc4ccccc4c(=O)n3N)o2)cc1 | 249% [may fluoresce violet] (active) |
| COc1ccccc1P(=O)(c1ccccc1)c1ccccc1NC(C)=O (stereo unspecified) | 83.1% (inactive) |
| O=c1c(-c2ccccc2Cl)c[nH]n1-c1ccccc1 | 99.8% (inactive) |
| CCOc1cc(N2CCOCC2)c(OCC)cc1NC(=O)COc1cccc(Cl)c1 | 107% (inactive) |
| COc1ccc(C(=O)NC2CC2)cc1OC1CCN(Cc2ccc(SC)cc2)CC1 | 112% (inactive) |
| CC(C)(C)c1ccccc1NC(=O)CN1C(=O)NC2(CCCC2)C1=O | 105% (inactive) |

| SMILES | GFP response vs DMSO |
| --- | --- |
| O=C(Nc1nccs1)c1cc(S(=O)(=O)N2CCOCC2)c(Cl)cc1Cl | 97.8% (inactive) |
| O=C(CS(=O)(=O)c1cn(Cc2ccc(Cl)cc2)c2ccccc12)N1CCOCC1 | 91.9% (inactive) |
| Cc1ccc(-n2cc3ccc([N+](=O)[O-])cc3n2)cc1 | 98.2% (inactive) |
| OCC[C@H]1C[C@@H](O)[C@H](O)[C@]2(OCCCc3ccccc32)O1 | 96.7% (inactive) |
| CC(=O)NC(CC(=O)Nc1ccc(S(=O)(=O)N2CCOCC2)cc1)c1ccccc1 (stereo unspecified) | 95.3% (inactive) |
| Cc1ccccc1S(=O)(=O)Cc1ccc(C(=O)NCCN2CCCCC2C)o1 (stereo unspecified) | 460% [may fluoresce violet] (active) |
| CCN1/C(=C/c2ccc3ccc(C)cc3[n+]2CC)Sc2ccccc21 | 351% [may fluoresce green] (active) |
| CCCCCCCCCCCCCCCC(=O)OC/C=C(C)/C=C/C=C(C)/C=C/C1=C(C)CCCC1(C)C | 107% (inactive) |
| CSc1nc2nc3c(c(=O)n2[nH]1)CCC3 | 95.3% (inactive) |
| Cc1cc(NC(=O)CCC(=O)N(CC(=O)NC2CCCC2)c2ccc(F)cc2)no1 | 101% (inactive) |
| O=C(CCc1ccc(S(=O)(=O)N2CCOCC2)cc1)NN=C1CCCCCCC1 | 104% (inactive) |
| CCc1noc(C)c1C(=O)NNC(=O)c1ccc(F)cc1 | 100% (inactive) |
| CCOc1cc(N2CCOCC2)c(OCC)cc1NC(=O)c1ccc(C)s1 | 94.6% (inactive) |
| O=S(=O)(NCC1CN(S(=O)(=O)c2ccc3c(c2)OCCO3)C1)c1c(F)cccc1F | 103% (inactive) |
| COC(=O)/C(=C\Nc1ccccc1)NC(=O)c1ccc(Cl)cc1Cl | 91.1% (inactive) |
| CCc1nc2ccccc2n(CCOCCOCCn2c(=O)c(CC)nc3ccccc32)c1=O | 105% (inactive) |
| O=S(=O)(Nc1ccccc1)c1ccc(NS(=O)(=O)c2cccs2)cc1 | 94.2% (inactive) |
| CCOc1ncccc1C(=O)OCc1cn2cc(Cl)ccc2n1 | 561% [may fluoresce violet] (active) |
